About 79,000 compounds went through this panel and 15% of them were active in at least one assay; those are over-represented in the sample as a whole. Active and inactive are the calls of the source. No stated cut-off is given here; in the data, active means growth inhibition above about 70%; inactive means the rest.

The nature of the first experiment: NCI Yeast Anticancer Drug Screen. Data for the sgs1 mgt1 strain (AID 161).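 Further: 0% = growth of cultures given vehicle only.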 Particulars: S. cerevisiae sgs1 mgt1 strain, at 5.0 µM (retest, dose inferred, filed as 0.5), stronger effect = higher value. The method, boiled down: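 Percent growth inhibition was derived by comparing compound-exposed mutant yeast with vehicle-exposed cultures. The strain carries alterations in DNA damage repair.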
As to `Cc1ccccc1N1C(=O)C(=O)c2cccc(C)c21`, the growth inhibition was 1% (inactive).
Same read-out and setting: then `Nc1n[nH]c(=O)c2cccnc12`, with -1% (inactive).
On the same count and under the same terms, then `CCCCNCCCNCCCNC(=O)c1csc(-c2csc(CCNC(=O)C(NC(=O)C(C)C(O)C(C)NC(=O)C(NC(=O)c3nc(C(CC(N)=O)NCC(N)C(N)=O)nc(N)c3C)C(OC3OC(CO)C(O)C(O)C3OC3OC(CO)C(O)C(OC(N)=O)C3O)c3cnc[nH]3)C(C)O)n2)n1` (stereo not given), with 96% (active); and `c1ccc(-c2ccc(-c3cnc(-c4ccc(-c5ccccc5)cc4)o3)cc2)cc1`, with 1% (inactive); and `CN(C)C=Nc1ccc2nonc2c1`, with 12% (inactive).
For `COC(=O)C(CCC(=O)Cc1ccccc1)N1C(=O)c2ccccc2C1=O` (stereo not given), the growth inhibition was 16% (inactive).
On the same count and under the same terms, the same measure for `O=S(=O)(Nc1ccccc1)c1ccccc1CC(O)(c1ccccc1)c1ccccc1`: 98% (active); for `O=C1OC(=O)C2C=CC=CC12` (stereo not given): 2% (inactive); for `CCOC(=O)N/N=C/c1ccc([N+](=O)[O-])o1`: 3% (inactive).
On the same count and under the same terms, then `CN=C(N)N/N=C(\C)c1ccc2c(ccc3ccccc32)c1`, with 13% (inactive); and `O=C(C(/C=N/C(=S)NCc1ccccc1)=C(/O)c1ccccc1)c1ccccc1`, with 3% (inactive).
In the case of `Cc1nc(Nc2ccc(Cl)cc2)sc1C(=O)Nc1cccc2c(=O)[nH][nH]c(=O)c12`, the growth inhibition was 9% (inactive).
Same read-out and setting: the same measure for `Cc1c2ccccc2c(C)c2c1cc(F)c1ccccc12`: 46% (inactive).
On the same count and under the same terms, then `CC1=C(C(=O)Nc2ccccc2)C(c2cc(Cl)cc(Cl)c2)C(C(=O)Nc2ccccc2)=C(C)N1`, with 11% (inactive).
On to `O=[N+]([O-])/C(Br)=C\c1ccc([N+](=O)[O-])cc1`, for which the growth inhibition was 9% (inactive).
Still for that read-out and setting: the same measure for `CC1=CC(C)(C)Nc2cc(N)ccc21`: -64% (inactive).
The same measure, in the same setting: then `Fc1ccc2nncc(SCc3ccccc3)c2c1`, with 11% (inactive); and `CN(C)c1ccc(-c2c(C#N)c(-c3ccccc3)n(NS(=O)(=O)c3ccccc3)c(=O)c2C#N)cc1`, with 34% (inactive); and `Cc1cc(N2C(=O)CCSC2=S)ccc1Cl`, with 48% (inactive).
The same measure, in the same setting: then `C=C(c1ccccc1)[P+](c1ccccc1)(c1ccccc1)c1ccccc1`, with 99% (active).
On to `Cc1cc(Br)c2ccccc2c1N`, for which the growth inhibition is 0% (inactive).
In the case of `CC1C[N+](C)(C)C(C)C(=O)C1(c1ccccc1)c1ccccc1` (stereo not given), the growth inhibition is -23% (inactive).
Consider `CC(=O)N(C1=CC(=O)c2ccccc2C1=O)c1ccc(C)cc1`, for which the growth inhibition is 36% (inactive).
Take `CC(c1ccccc1)n1c2ccccc2c2c(N)ncnc21` (stereo not given): the growth inhibition is 23% (inactive).
For the compound `CC(=O)O/N=C1/CCC2C3CC=C4CC(OC(C)=O)CCC4(C)C3CCC12C` (stereo not given), the growth inhibition is 8% (inactive).
On the same count and under the same terms, the same measure for `c1cc(CCSSCCc2ccncc2)ccn1`: -1% (inactive).
Same read-out and setting: then `CC1=C(C(=O)Nc2cc(C)ccc2C)C(c2cccc([N+](=O)[O-])c2)C(C(=O)Nc2cc(C)ccc2C)=C(C)N1`, with 19% (inactive); and `ClC1=CC(Cl)=C2N=C(C(Cl)(Cl)Cl)N=C3N=C(C(Cl)(Cl)Cl)N=C1N32`, with 44% (inactive); and `C[n+]1c(-c2ccc(/C=N/Nc3n[nH]c(=S)n3/N=C/c3ccc(-c4cn5ccsc5[n+]4C)cc3)cc2)cn2ccsc21`, with -4% (inactive).
On the same count and under the same terms, the same measure for `CC1(C)OC(=O)C(=NNc2ccccc2[N+](=O)[O-])C(=O)O1`: 2% (inactive); for `CC(CCCOC(c1ccccc1)(c1ccccc1)c1ccccc1)OC(=O)Nc1ccccc1` (stereo not given): 63% (inactive); for `CCN(CC)c1ccc2nc3ccc(N(CC)CC)cc3[n+](-c3ccccc3)c2c1`: 92% (active).
As for `CC1OC(C)C(O)C2=C1C(=O)c1ccccc1C2=O` (stereo not given), the growth inhibition is 14% (inactive).
The same measure, in the same setting: then `CCCCCCCCCCCCS(=O)(=O)CC(Br)C(=O)c1ccco1` (stereo not given), with 67% (inactive); and `NC(=O)NOCC1NC(=O)NC1=O` (stereo not given), with -16% (inactive).
Turning to `O=C(O)C1C(=O)OC2CCCCC21` (stereo not given), the growth inhibition was 1% (inactive).
On the same count and under the same terms, the same measure for `C=CCNC(=S)N/N=C(\CCC)c1ccccn1`: 99% (active); for `Nc1ccc2c(c1)S(=O)(=O)c1cc(N)ccc1-2`: 20% (inactive); for `CN1C(=O)c2cccc3cc([N+](=O)[O-])cc(c23)C1=O`: 6% (inactive).
Regarding `C/C(=N\NC(=S)NC12CC3CC(CC(C3)C1)C2)c1ccccn1`, the growth inhibition is 6% (inactive).

The experiment is the same for the next values; noted with them: S. cerevisiae sgs1 mgt1 strain, at 50.0 µM (retest, dose inferred, filed as 5.0), stronger effect = higher value.
Turning to `Cc1ccccc1N1C(=O)C(=O)c2cccc(C)c21`, the growth inhibition was 99% (active).
Regarding `Nc1n[nH]c(=O)c2cccnc12`, the growth inhibition is -13% (inactive).
Regarding `CCCCNCCCNCCCNC(=O)c1csc(-c2csc(CCNC(=O)C(NC(=O)C(C)C(O)C(C)NC(=O)C(NC(=O)c3nc(C(CC(N)=O)NCC(N)C(N)=O)nc(N)c3C)C(OC3OC(CO)C(O)C(O)C3OC3OC(CO)C(O)C(OC(N)=O)C3O)c3cnc[nH]3)C(C)O)n2)n1` (stereo not given), the growth inhibition is 98% (active).
On to `c1ccc(-c2ccc(-c3cnc(-c4ccc(-c5ccccc5)cc4)o3)cc2)cc1`, for which the growth inhibition was 66% (inactive).
The same measure, in the same setting: then `CN(C)C=Nc1ccc2nonc2c1`, with 16% (inactive); and `COC(=O)C(CCC(=O)Cc1ccccc1)N1C(=O)c2ccccc2C1=O` (stereo not given), with 87% (active); and `O=S(=O)(Nc1ccccc1)c1ccccc1CC(O)(c1ccccc1)c1ccccc1`, with 94% (active).
Still for that read-out and setting: the same measure for `O=C1OC(=O)C2C=CC=CC12` (stereo not given): 4% (inactive).
Turning to `CCOC(=O)N/N=C/c1ccc([N+](=O)[O-])o1`, the growth inhibition is 62% (inactive).
The same measure, in the same setting: the same measure for `CN=C(N)N/N=C(\C)c1ccc2c(ccc3ccccc32)c1`: 99% (active); for `O=C(C(/C=N/C(=S)NCc1ccccc1)=C(/O)c1ccccc1)c1ccccc1`: 61% (inactive).
On the same count and under the same terms, the same measure for `Cc1nc(Nc2ccc(Cl)cc2)sc1C(=O)Nc1cccc2c(=O)[nH][nH]c(=O)c12`: 9% (inactive); for `Cc1c2ccccc2c(C)c2c1cc(F)c1ccccc12`: 94% (active).
On the same count and under the same terms, then `CC1=C(C(=O)Nc2ccccc2)C(c2cc(Cl)cc(Cl)c2)C(C(=O)Nc2ccccc2)=C(C)N1`, with 11% (inactive); and `O=[N+]([O-])/C(Br)=C\c1ccc([N+](=O)[O-])cc1`, with 100% (active).
Take `CC1=CC(C)(C)Nc2cc(N)ccc21`: the growth inhibition is -72% (inactive).
For the compound `Fc1ccc2nncc(SCc3ccccc3)c2c1`, the growth inhibition is 98% (active).
Same read-out and setting: then `CN(C)c1ccc(-c2c(C#N)c(-c3ccccc3)n(NS(=O)(=O)c3ccccc3)c(=O)c2C#N)cc1`, with 50% (inactive); and `Cc1cc(N2C(=O)CCSC2=S)ccc1Cl`, with 43% (inactive); and `C=C(c1ccccc1)[P+](c1ccccc1)(c1ccccc1)c1ccccc1`, with 99% (active).
Consider `Cc1cc(Br)c2ccccc2c1N`, for which the growth inhibition was 74% (active).
On the same count and under the same terms, then `CC1C[N+](C)(C)C(C)C(=O)C1(c1ccccc1)c1ccccc1` (stereo not given), with 3% (inactive); and `CC(=O)N(C1=CC(=O)c2ccccc2C1=O)c1ccc(C)cc1`, with 93% (active); and `CC(c1ccccc1)n1c2ccccc2c2c(N)ncnc21` (stereo not given), with 100% (active).
On the same count and under the same terms, the same measure for `CC(=O)O/N=C1/CCC2C3CC=C4CC(OC(C)=O)CCC4(C)C3CCC12C` (stereo not given): 89% (active).
Take `c1cc(CCSSCCc2ccncc2)ccn1`: the growth inhibition was 79% (active).
Still for that read-out and setting: the same measure for `CC1=C(C(=O)Nc2cc(C)ccc2C)C(c2cccc([N+](=O)[O-])c2)C(C(=O)Nc2cc(C)ccc2C)=C(C)N1`: 34% (inactive).
Turning to `ClC1=CC(Cl)=C2N=C(C(Cl)(Cl)Cl)N=C3N=C(C(Cl)(Cl)Cl)N=C1N32`, the growth inhibition is 85% (active).
For the compound `C[n+]1c(-c2ccc(/C=N/Nc3n[nH]c(=S)n3/N=C/c3ccc(-c4cn5ccsc5[n+]4C)cc3)cc2)cn2ccsc21`, the growth inhibition is 96% (active).
Still for that read-out and setting: then `CC1(C)OC(=O)C(=NNc2ccccc2[N+](=O)[O-])C(=O)O1`, with 16% (inactive).
With `CC(CCCOC(c1ccccc1)(c1ccccc1)c1ccccc1)OC(=O)Nc1ccccc1` (stereo not given), the growth inhibition was 63% (inactive).
Still for that read-out and setting: the same measure for `CCN(CC)c1ccc2nc3ccc(N(CC)CC)cc3[n+](-c3ccccc3)c2c1`: 99% (active).
Consider `CC1OC(C)C(O)C2=C1C(=O)c1ccccc1C2=O` (stereo not given), for which the growth inhibition was 94% (active).
On the same count and under the same terms, the same measure for `CCCCCCCCCCCCS(=O)(=O)CC(Br)C(=O)c1ccco1` (stereo not given): 96% (active).
For `NC(=O)NOCC1NC(=O)NC1=O` (stereo not given), the growth inhibition was -10% (inactive).
Same read-out and setting: then `O=C(O)C1C(=O)OC2CCCCC21` (stereo not given), with 0% (inactive); and `C=CCNC(=S)N/N=C(\CCC)c1ccccn1`, with 96% (active).
For `Nc1ccc2c(c1)S(=O)(=O)c1cc(N)ccc1-2`, the growth inhibition was 19% (inactive).
`CN1C(=O)c2cccc3cc([N+](=O)[O-])cc(c23)C1=O`: the growth inhibition was 69% (inactive).
As for `C/C(=N\NC(=S)NC12CC3CC(CC(C3)C1)C2)c1ccccn1`, the growth inhibition is 98% (active).
